Laboratory results: PubChem BioAssay AID463195 (Sanford-Burnham Center for Chemical Genomics, 2010)
Hit rate of the full screen: of about 330,000 compounds, about 4,600 (1.4%) were called active. The sample holds actives, similar compounds and a random draw of the others, so the mix is not that of the screen.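 Rule for the calls: active = inhibition of 40% or more at the single tested concentration; inactive = the rest.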

Experiment: wild-type TIM10 yeast growth inhibition – luminescence, uHTS, counter-screen for tim10-1 yeast inhibitor project, primary screen (AID 463195);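 note: wild-type TIM10 isogenic control strain grown at permissive 25 °C; 0% = DMSO yeast wells and 100% = minimal medium wells without yeast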
Details: S. cerevisiae TIM10 strain growth, BacTiter-Glo luminescence, 24 h; at 10 µM; active compounds read high

Compound	inhibition
Cc1ccc2[nH]c3c(=O)n(CC(=O)NCCc4ccc(Cl)cc4)ncc3c2c1	-0.819% (inactive)
O=C(O)CCCC(=O)N1N=C(c2ccco2)CC1c1ccco1 (stereo not given)	-11.4% (inactive)
O=C(Nc1ccncc1)c1ccc(Cl)c([N+](=O)[O-])c1	-47.9% (inactive)
CCCC1(C(=O)OCC)NC(c2ccc(N(C)C)cc2)C2C(=O)N(c3ccc4c(c3)OCCO4)C(=O)C21 (stereo not given)	4.95% (inactive)
O=[N+]([O-])c1ccccc1S(=O)(=O)Nc1cccc2cccnc12	44.6% (active)
COc1ccc(-c2cc(C)nc3nc(N)nn23)cc1	9.96% (inactive)
Cc1[nH]c2ccccc2c1C(=O)COC(=O)c1c(-c2ccccc2)noc1C	48.3% (active)
Cc1cc(-c2nnc(SCC(=O)Nc3ccc(S(N)(=O)=O)cc3)n2N)n[nH]1	-1.79% (inactive)
CC(C)n1c(O)c(N=Nc2ccccn2)c2ccccc21	3.1% (inactive)
CC(=O)c1ccc(N2Cc3ccccc3C2)cc1	8.18% (inactive)
COc1ccc(CCNCC(O)Cn2ccc3ccccc32)cc1OC (stereo not given)	-8.76% (inactive)
CCOC(=O)CNC(=O)CSc1ncccc1-c1nc2ccccc2[nH]1	97.9% (active)
NS(=O)(=O)c1ccc(CCNC(=S)Nc2ccc(S(N)(=O)=O)cc2)cc1	1.03% (inactive)
CC1(C)CC(=O)C=C(NCCN2CCNCC2)C1	5.33% (inactive)
Cn1c(=O)c2c(SCC(=O)NCC3CCCO3)nc(CC(C)(C)C)nc2n(C)c1=O (stereo not given)	20.8% (inactive)
NC(=O)CC(NC(=O)Cc1ccc(Br)cc1)c1ccc(NC2CC3CCC2C3)c([N+](=O)[O-])c1 (stereo not given)	11.3% (inactive)
O=C(Nc1ccccc1F)c1ccc(S(=O)(=O)N2CCCCCC2)cc1	12.4% (inactive)
Nc1cccc(-c2cc(-c3ccccc3)nc(-c3cccc(N)c3)n2)c1	44.2% (active)
Cc1ccc(C(=O)N2CC(=O)Nc3ccc(F)cc3C2c2ccc(F)cc2)cc1 (stereo not given)	20.6% (inactive)
Cc1nnnn1/C(=C\c1ccccc1)C(=O)OCC(=O)N1CC2(C)CC1CC(C)(C)C2 (stereo not given)	62.3% (active)
O=C(N/N=C/c1cccnc1)c1ccc(NC(=O)c2ccc(F)cc2)cc1	-13.1% (inactive)
CCc1cc2cc(OC)ccc2nc1SCC(=O)Nc1cc(OC)c(OC)cc1C(=O)O	11.1% (inactive)
CCCCCNC(=O)c1cccnc1SCC(=O)Nc1ccccc1OC	1.04% (inactive)
Cc1[nH]n(C(N)=S)c(=O)c1N=Nc1ccc(Cl)cc1Cl	50.4% (active)

Compound	inhibition
COc1ccc(-c2nnc(SCC(=O)NC3CCCCC3)o2)cc1OC	3.73% (inactive)
CCC(C)NC(=O)c1nn(C)c(=O)c2ccccc12 (stereo not given)	1.61% (inactive)
COc1cc(SC)ccc1C(=O)NNC(=O)C1COc2ccccc2O1 (stereo not given)	-2.79% (inactive)
CCC(C)(C)n1nnnc1CN1CCN(c2nc3ccc(C)cc3cc2C#N)CC1	41.5% (active)
CC1CC(=O)Nc2ccccc2N1S(=O)(=O)c1cccs1 (stereo not given)	5.91% (inactive)
S=C(NNC(=S)NC1CC2CCC1C2)NC1CC2C=CC1C2 (stereo not given)	31.5% (inactive)
CC(C)CCn1c(=O)c2c(nc3n2CCCN3Cc2ccccc2)n(C)c1=O	11.2% (inactive)
CC1CN(C(=O)c2ccc([N+](=O)[O-])s2)CC(C)O1 (stereo not given)	6.54% (inactive)
O=C(Nc1ccc(O)cc1)c1ccc(NC(=O)c2ccco2)cc1	-7.64% (inactive)
C/C(CC(=O)Nc1cccc(C(F)(F)F)c1)=N\NC(=O)C(=O)NCC(C)C	10.5% (inactive)
COc1cc(/C=N/n2c(C)n[nH]c2=S)ccc1OCc1ccccc1	8.61% (inactive)
C/C(=N\NC(=O)C(N)=O)c1ccc2c(c1)OCCO2	9.07% (inactive)
CC[C@@H]1Cc2cc(O)ccc2C2=C1c1ccc(O)cc1C[C@H]2CC	58.9% (active)
CC1CCN(C(=S)c2cccc([N+](=O)[O-])c2)CC1	1.4% (inactive)
CN(CC(=O)NC(=O)Nc1ccccc1F)Cc1ccccc1	2.75% (inactive)
CCOC(=O)c1ccc(N2C(=O)CC(N3CCN(C(=O)c4ccccc4)CC3)C2=O)cc1 (stereo not given)	1.01% (inactive)
O=Cc1c(Nc2ccccc2Cl)nc2ccccn2c1=O	4.5% (inactive)
CC1CC2=C(CC1/C=N/NC(N)=S)C(C)(C)CCC2 (stereo not given)	13.8% (inactive)
Cc1ccc(/C=N/NC(=O)c2cc3ccccc3cc2O)o1	16.7% (inactive)
Cc1nc(C)c(-c2nnc(-c3cccc(S(=O)(=O)N(C)C)c3)o2)cc1C(=O)NN	11.6% (inactive)
CSc1ccc(S(=O)(=O)NC2CCCCC2)cc1	5.32% (inactive)
COc1ccc(C)cc1NC(=O)C(Sc1ccccc1)c1ccccc1 (stereo not given)	2.49% (inactive)
Cc1ccc(Nc2nc(Cl)c(C=O)s2)cc1	41.1% (active)
CC(=O)Nc1ccc(/C=C/C(=O)c2ccccc2)cc1	26.1% (inactive)

Compound	inhibition
O=C(COC(=O)c1ccc(Br)o1)NC12CC3CC(CC(C3)C1)C2	25.9% (inactive)
Cc1cc(N)n2nc(-c3ccc(C(C)(C)C)cc3)cc2n1	45.3% (active)
CN(c1ccc(OCC(=O)NC2=NCCS2)cc1)S(=O)(=O)c1ccc(F)cc1	-18.2% (inactive)
O=C1[C@@H](c2ccccc2)[C@@H](c2ccccc2)N1c1cccnc1	63.5% (active)
Cc1ccc(Nc2nc(-c3ccc(O)cc3O)cs2)nc1	11.7% (inactive)
CCc1ccccc1NC(=O)CSc1nnc([C@@H](NC(=O)OC(C)(C)C)C(C)C)o1	12.6% (inactive)
Cc1ccc(-c2noc(CSc3nnc(-c4cccs4)n3C)n2)cc1	12.3% (inactive)
COc1ccc(-n2cc(-c3ccccc3)c3c(=S)nc[nH]c32)cc1	33.8% (inactive)
CC(=O)N1CCN(CC(=O)Nc2ccc(C)c(F)c2)CC1	-1.66% (inactive)
COC(=O)c1c(NC(=O)CN2CCN(S(=O)(=O)c3ccccc3[N+](=O)[O-])CC2)sc2c1CCC(C)C2 (stereo not given)	14.5% (inactive)
O=c1[nH]cnc2c1c(-c1ccccc1)cn2-c1ccc(F)cc1	42.6% (active)
O=C(Nc1cccc(NC(=O)N2CCN(c3ccccc3)CC2)c1)N1CCN(c2ccccc2)CC1	-4.11% (inactive)
Cn1c(=O)oc2cc(S(=O)(=O)NCCC(=O)NCc3ccccc3Cl)ccc21	6.26% (inactive)
N#Cc1cccc(CN2CCC(=O)N([C@H](CO)c3ccccc3)CC2)c1	12.1% (inactive)
CCn1c(/C=C/c2ccc([N+](=O)[O-])o2)nc2ccccc2c1=O	49.9% (active)
O=C1N(c2ccccc2)C(=Nc2ccccc2)SC12CC2	13.6% (inactive)
Cc1ccc(CN(N=Nc2nonc2N)c2nonc2N)c(C)c1	36.7% (inactive)
O=C(NCCc1c[nH]c2ccccc12)c1cccc(Br)c1	4.34% (inactive)
COc1ccc(C(=O)ON=C2c3ccccc3-c3ccccc32)cc1OC	18% (inactive)
CCOc1ccc(S(=O)(=O)NCCC(=O)N2CCCCCCC2)cc1	-3.91% (inactive)
CCOCCCNC(=O)c1cn(CC(C)C)c(=O)c2c1c1ccccc1n2C	3.76% (inactive)
COC(=O)c1ccc(/C=C2/C(=O)Oc3ccccc32)cc1	25.7% (inactive)
Cc1cc(C)nc(SCc2ccccc2C#N)n1	14.7% (inactive)
O=C1N[C@H](Cc2c[nH]c3ccccc23)COC(=O)[C@H](Cc2ccc(F)cc2)C/C=C\C[C@H]1CC(=O)N(CCO)Cc1ccccc1	-8.49% (inactive)

Compound	inhibition
Cc1ccc(NS(=O)(=O)c2ccc3c(c2)n(C)c(=O)c(=O)n3C)c(C)c1	-2% (inactive)
CC(=O)Oc1ccc(N(C(C)=O)S(=O)(=O)c2ccc3ccccc3c2)cc1Br	48.2% (active)
COCCNc1nc(-n2nc(C)cc2C)nc2sc3c(c12)CCCC3	26.3% (inactive)
COc1ccc(C2CC(=O)Oc3ccc(C(C)(C)C)cc32)cc1 (stereo not given)	-0.738% (inactive)
COc1cccc(N(CC(=O)NCCSc2ccccn2)S(C)(=O)=O)c1	-1.16% (inactive)
CN1CCN(S(=O)(=O)c2cccc(C(=O)Nc3sccc3C#N)c2)CC1	-3.26% (inactive)
CCOC(=O)C1=C(CSc2nccn2C)NC(=O)NC1c1ccc(OC)cc1 (stereo not given)	9.58% (inactive)
CC(C)c1ccc(NC(=S)NC2CC3C=CC2C3)cc1 (stereo not given)	41.7% (active)
Cc1nn(Cc2ccccc2)c(C)c1C(=O)N1CCN(CC(=O)Nc2ccccc2Cl)CC1	16.3% (inactive)
COC(=O)c1c(NC(=O)C2CC(C)=C(C)CC2C(=O)O)sc2c1CCCCC2 (stereo not given)	20.6% (inactive)
O=C1Nc2c(Br)cc(Br)cc2C1(O)N1CCOCC1 (stereo not given)	12.1% (inactive)
CC(=O)OCC(COC(C)=O)OC(C)=O	5.8% (inactive)
O=S(=O)(NC1CCCCC1)c1ccc(F)c2ccccc12	48.4% (active)
CCOC(=O)C1Sc2[nH]c(=O)sc2C(c2ccc(Cl)cc2)C1C(=O)OCC (stereo not given)	44.2% (active)
Cc1csc(=O)n1CC(=O)Nc1ccc(S(C)(=O)=O)cc1	-3.37% (inactive)
CCOc1ccccc1Oc1cn[nH]c1-c1ccc(OC)cc1O	-79.8% (inactive)
O=C(O)CSc1ccc(S(=O)(=O)N2CCCC2)cn1	8.26% (inactive)
Cc1ccccc1N(C(=O)Cc1cccs1)C(C(=O)NC1CCCCC1)c1cn(C)nc1C (stereo not given)	18.5% (inactive)
Cc1cc(Cl)nc(NC(=O)Nc2cccc(Cl)c2)n1	3.22% (inactive)
Cc1ccc2c(N)c(C(=O)c3ccccc3)sc2n1	36.2% (inactive)
COc1ccc(-c2cc(-c3ccc(N)cc3)nc(N)c2C#N)cc1OC	41% (active)
CCN(CC)CC(=O)c1c[nH]c2ccc(OC)cc12	-7.94% (inactive)
CCNC(=S)N(CCc1c(C)[nH]c2ccc(C)cc12)Cc1ccco1	41.2% (active)
